Assay outcomes deposited in PubChem BioAssay by National Center for Advancing Translational Sciences (NCATS).
Rows were chosen to be rich in hits. Some 8.5% of all compounds tested hit in one or more screens of this group.
GoLoco inh red: blocks human Gai1 binding to RGS12 GoLoco peptide, red readout | Potency, µM (highest dose often 61.6 µM), inactives show at the top dose activity, negative = inhibition, hits mostly inhibitors | P63096 | actives 0.44% (n = 230,000) | Gai1:RGS12 GoLoco peptide FP, rhodamine, 10 min; active = well fitted inhibition curve with a large enough effect, not every such curve was filed as active; inactive = no such curve, though single readings can be large or run the other way; also: potency is read from the fitted curve at half-maximal effect; nearly all actives have a fitted effect of over 30% in size
Target sequence (P63096 whole entry, looked up): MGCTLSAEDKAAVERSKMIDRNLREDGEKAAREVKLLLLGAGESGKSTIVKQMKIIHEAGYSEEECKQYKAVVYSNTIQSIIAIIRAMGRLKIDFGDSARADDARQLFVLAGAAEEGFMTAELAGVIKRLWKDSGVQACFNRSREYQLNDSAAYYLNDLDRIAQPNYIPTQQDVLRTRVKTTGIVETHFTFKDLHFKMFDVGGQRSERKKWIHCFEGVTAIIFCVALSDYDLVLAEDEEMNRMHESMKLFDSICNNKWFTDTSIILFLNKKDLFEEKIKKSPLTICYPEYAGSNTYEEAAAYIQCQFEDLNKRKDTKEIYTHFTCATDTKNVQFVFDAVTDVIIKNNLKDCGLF
ALDH1A1 inh: ALDH1A1 (human) enzyme inhibition; P00352; Purified ALDH1A1, NADH fluorescence, propionaldehyde substrate; Potency, µM (doses to about 75.3 µM), without a hit: top-dose activity, negative = inhibition, most hits filed as inhibitors; actives 7.3% (n = 220,000); AID 1030;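 also: potency is read from the fitted curve at half-maximal effect; plate controls were no enzyme wells and a reference inhibitor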
JMJD2E inh: blocks human JMJD2E demethylase activity; B2RXH2; JMJD2E catalytic domain, FDH-coupled NADH fluorescence (FDH is formaldehyde dehydrogenase); Potency, µM (series often up to 57.1 µM), without a hit: top-dose activity change, negative = inhibition, hits mostly inhibitors; actives 1.6% (n = 230,000); AID 2147;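 also: potency is read from the fitted curve at half-maximal effect; 0% = wells with enzyme and -100% = buffer wells without enzyme; nearly all actives have a fitted effect of over 50% in size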
Target sequence (B2RXH2 1-337 limits assumed): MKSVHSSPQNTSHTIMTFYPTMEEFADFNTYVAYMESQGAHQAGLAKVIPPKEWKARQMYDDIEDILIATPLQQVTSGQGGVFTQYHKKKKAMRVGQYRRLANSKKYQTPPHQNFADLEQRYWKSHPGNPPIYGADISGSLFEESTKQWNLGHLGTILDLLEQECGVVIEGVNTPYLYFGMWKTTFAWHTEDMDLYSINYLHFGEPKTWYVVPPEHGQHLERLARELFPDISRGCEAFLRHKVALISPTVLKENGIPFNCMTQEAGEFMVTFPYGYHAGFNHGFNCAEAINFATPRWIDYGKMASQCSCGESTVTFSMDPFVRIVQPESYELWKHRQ
Sfp PPTase inh: blocks B. subtilis Sfp PPTase activity; Biochemical Sfp PPTase activity, qHTS; Potency, µM, for inactives: largest response in the series, negative = inhibition, usual class: inhibitors; Q9F4F7; AID 1490; actives 3.5% (n = 310,000); active = well fitted curve in the direction sought with a large enough effect; inconclusive = small, poorly fitted or top-dose-only effect, or another doubt; inactive = no such curve, though single readings can be large; an effect the other way counts as inactive or inconclusive;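 also: the enzyme is Sfp with the accession as filed and its product quenches rhodamine fluorescence; potency is read from the fitted curve at half-maximal effect; 0% = enzyme reaction without inhibitor and -100% = no enzyme wells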
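Step 1, compound plus 15 nM Sfp-PPTase, 15 min, room temperature. Step 2, add rhodamine-CoA (5 uM) and BHQ-2-YbbR (12.5 uM). Step 3, read 525/598 nm fluorescence at 0 and 30 min.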
NPSR antag: neuropeptide S receptor (human) antagonism, cAMP; Potency, µM (top dose mostly 38.3 µM), without a hit: at the highest dose activity change, negative = inhibition, hits mostly inhibitors; actives 1% (n = 220,000); CHO-NPSR cells, cAMP TR-FRET, antagonist mode; active = well fitted curve in the direction sought with a large enough effect; inconclusive = small, poorly fitted or top-dose-only effect, or another doubt; inactive = no such curve, though single readings can be large; an effect the other way counts as inactive or inconclusive; also: potency is read from the fitted curve at half-maximal effect; nearly all actives have a fitted effect of over 50% in size
Coupling enz: coupling enzyme interference in Giardia aldolase counter-screen; actives 0.67% (n = 290,000); activity change, negative = inhibition, % at 58.2 µM, hits read low; coupling enzyme system counterscreen, AmpLite Red fluorescence; in the data active = activity change below about -30%
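Fluorescence at 525 nm excitation and 598 nm emission measured inhibition of the coupled detection system without aldolase. Compounds (at 57.5 uM final) were preincubated 10 min at room temperature with coupling enzyme reagent before a 20 min substrate/AmpLite Red step.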
* hit, by the source's call; ? = inconclusive; . = no result given; [ ] = dose if it differs, or a comment. Unless noted, calls follow the shape of the dose curve; as a rule, active = well fitted inhibition curve with a large enough effect (not every such curve was filed as active); inconclusive = small, poorly fitted or top-dose-only effect, or another doubt; inactive = no such curve, though single readings can be large or run the other way. Unless noted, % is scaled to controls: 0 for no effect and ±100 for the full control effect.

SMILES | GoLoco inh red | ALDH1A1 inh | JMJD2E inh | Sfp PPTase inh | NPSR antag | Coupling enz
CN(CCC#N)C(=O)COC(=O)/C=C/c1cccs1 | 3% | 7% | -1% | 12% | 2% | 4
COc1ccc2c(c1)N(C[C@@H](C)CN(C)C)c1ccccc1S2 | 7%[21.6 µM] | 13%[20.9 µM] | -9%[25.5 µM] | 4% | . | -1
O=C1ON=C(c2ccccc2)/C1=C/c1ccc(O)c(O)c1 | . | . | . | 50µM* | . | 0
Cc1cc(S(=O)(=O)NC2CCCCC2)ccc1-n1cnnn1 | 8% | -8% | ? | 2% | 6% | 6
O=C1CCCC2=C1C(c1ccncc1)Nc1ccccc1N2 (configuration not stated) | 6% | 3% | ? | 8% | -7%[46.1 µM] | 1
CCC(CC)C(=O)NCc1ccccc1Cl | 10% | 20% | 2% | 24% | 10%[46.1 µM] | 0
COC(=O)c1ccc(NC(=O)C2C3C=CC(O3)C2C(=O)O)cc1 (configuration not stated) | -14% | 4.5µM* | -1% | -28% | -16%[46.1 µM] | 6
COC(=O)CCCC1=CC2=C(c3ccccc3)C(=O)C(C)(OC(=O)C3CCCC3)C(=O)C2=CN1CCCOC(C)C (configuration not stated) | 30%[14.2 µM] | ? | 3.5µM* | -17% | . | -25
NC(=O)CN1C(=O)/C(=c2\sc3nc(=O)c(Cc4ccccc4)nn3c2=O)c2ccccc21 | -6% | . | -6% | 11µM* | 4% | -1
Cc1cc(C)c2c(=O)n(CC(=O)NCCCN3CCN(c4ccccc4F)CC3)sc2n1 | 20µM* | 3.5µM* | 28µM* | 4.5µM* | 28%[46.1 µM] | 4
Cc1cc(-c2csc(NC(=O)c3ccc(=O)n(C)n3)n2)c(C)n1CC1CCCO1 (configuration not stated) | 7% | 20µM* | -22% | 50µM* | -11%[46.1 µM] | -6
CCCCN1C(=O)C(O)=C(C(C)=O)C1c1ccccc1[N+](=O)[O-] (configuration not stated) | -12% | -99% | -16% | 18µM* | 11% | -17
CC(C)(C)C1CCC(=NOC(=O)c2ccc(F)cc2)CC1 (configuration not stated) | -3% | -12% | 7% | -7% | -12% | 3
COc1ccccc1CN1CC[C@@]2(CCCN(C(C)=O)C2)C1 | -4% | 6% | . | 23% | . | 1
COCc1cc(=O)[nH]c(=S)[nH]1 | 2% | 0% | 8% | 13µM* | 12% | 0
CC(N)(C(=O)O)c1ccc(S(=O)(=O)O)cc1 (configuration not stated) | 7% | ? | . | 50µM* | . | .
CCOCCCNc1nc(C)nc2c1nnn2Cc1c(F)cccc1Cl | 8% | 8.9µM* | 4% | 16% | -12% | 0
COCCCC1CCN(C(=O)C2CCC(=O)N(Cc3ccccc3F)C2)CC1 (configuration not stated) | . | . | . | 16% | . | .
COc1ccc(C(C[N+](=O)[O-])c2c(C)cc3ccccn23)cc1 (configuration not stated) | 8% | ? | ? | 6% | -21% | -1
Cc1ccc(C(=O)N2CCN(Cc3ccc4c(c3)OCO4)CC2)cc1[N+](=O)[O-] | 23% | 13µM* | -5% | 18% | 6% | 0
Cc1ccc(S(=O)(=O)N2CCCOC2CNC(=O)C(=O)NCc2cccs2)cc1 (configuration not stated) | 14% | 11µM* | -20% | -4% | 7% | 6
COC(=O)c1cn(NC(=O)/C=C/c2cc(OC)ccc2OC)c(=O)c2ccccc12 | -5% | ? | ? | -10% | -8% | 4
c1ccc2c(c1)CCN2CCN1CCc2ccccc21 | 12% | 40µM* | -12% | -5% | -24%[46.1 µM] | -6
Nc1cc(N2CCCCC2)c(Cl)cc1[N+](=O)[O-] | -4% | 12% | 8% | 1% | 3%[46.1 µM] | 4
Cc1ccc(S(=O)(=O)NC(CC(=O)N2CCOCC2)c2ccco2)cc1 (configuration not stated) | -37% | 13µM* | 3% | 7% | -14%[46.1 µM] | 4
SMILES | GoLoco inh red | ALDH1A1 inh | JMJD2E inh | Sfp PPTase inh | NPSR antag | Coupling enz
O=C(O)c1ccc(-n2c(-c3cc(-c4ccco4)[nH]n3)n[nH]c2=S)cc1 | 12% | ? | -6% | 45µM* | 6%[46.1 µM] | 1
COc1ccc(C(=O)NCc2nnc(SCC(=O)Nc3cccc(F)c3)o2)cc1 | -3% | 9.5µM* | 5% | 13% | -6% | 5
COCCNC(=O)/C(C#N)=C/c1c(N2CCN(C)CC2)nc2ccccn2c1=O | . | . | . | -2% | . | 1
Cc1ccc(C2NC(=O)c3c(sc4c3CCN(C)C4)N2)o1 (configuration not stated) | 16% | ? | ? | ? | -19%[46.1 µM] | -11
CCOc1ccccc1C1c2[nH]c3ccccc3c2C[C@H]2C(=O)N(C3CC3)CC(=O)N12 (some centres not stated) | . | . | . | 3% | . | -2
CN(C)c1ccc(NC(=O)CSc2nnc(-c3cnccn3)n2C)cc1 | . | . | . | 2% | . | 1
COc1cc(/C=N/OCC(=O)NC2CCCCC2)ccc1OCc1ccccc1 | 3% | 22µM* | 3% | -11% | -17% | -3
CC1=NC(C#N)=C(C#N)NC(C)(C)C1 | 8% | 5% | 2% | 5% | 7% | -1
Cc1ccc(NC(=O)c2c(C(=O)Nc3ccccc3)sc3nc(C)cc(=O)n23)cc1 | 7% | 4.5µM* | -1% | -21% | -5% | 0
c1ccc(-c2[nH]ncc2CN2CCN(Cc3ccc4c(c3)OCO4)CC2)cc1 | 4% | -6% | 1% | 9% | -5% | 2
CCc1cc(=O)n2[nH]c(-c3ccccc3)c(-c3ccccc3)c2n1 | . | . | . | 3% | . | 1
CCOC(=O)C1CCCN(c2ccc(NC(=O)c3snc4c(=O)[nH]cnc34)cc2)C1 (configuration not stated) | 45% | -2% | 1% | 2% | 16µM* | 0
COc1ccc(C2CC(c3cccs3)=NN2C(=O)CSC2=NN3CCCC(=O)N=C3S2)cc1 (configuration not stated) | 8% | ? | ? | 9% | -2%[46.1 µM] | -3
CC1=CC(=C(C#N)C#N)C=C(C)N1CCC(C)C | -11% | 28µM* | ? | 10% | -17% | 4
COc1ccc(/C=C2\N=C(SC)N(c3ccccc3OC)C2=O)cc1 | -10% | ? | ? | -15% | -8% | -13
O=C(CNC1=NCCC1)c1ccc(Cl)cc1 | 6% | -13% | -7% | -14% | 27% | -36*
CC1(C)CC(=O)C(N=Nc2ccc(Cl)cc2)=C(O)C1 | 14% | ? | 8% | -6% | 18% | 3
CCCN(C(=O)Cn1ncc2c(=O)oc3ccccc3c21)c1cccc(C)c1 | -5% | 11µM* | -1% | -1% | -29%[46.1 µM] | 7
COc1ccc(NC(=O)CCS(=O)(=O)c2cccc3nonc23)cc1 | -2% | ? | -3% | 9% | 4% | -1
Cc1ccc(S(=O)(=O)CC(=O)Nc2nc(-c3ccccc3)cs2)cc1 | 2% | ? | 0% | 3% | -16%[46.1 µM] | -2
OCC1OC(c2ccc3c(c2)OCO3)C=CC1Oc1ccc(C2CCCC2)cc1 (configuration not stated) | . | -5%[13.5 µM] | . | -3% | . | -1
COc1ccc(C(=O)C2CCCN(C(=O)c3cccs3)C2)cc1F (configuration not stated) | 2% | ? | 1% | 2% | 8% | 2
COC(=O)C1(CC(C)C)C=C2C(=C(C(C)C)C(=O)C2C)CN1 (configuration not stated) | -2% | 35µM* | ? | 0% | . | 1
